# Screens deposited in PubChem BioAssay by National Center for Advancing Translational Sciences (NCATS).
# ALOX12 inh: Primary qHTS assay for inhibitors of human arachidonate 12S-lipoxygenase (ALOX12): Round 2. Polyunsaturated fatty acid lipoxygenase ALOX12 (Homo sapiens), P18054. purified 12hLO, xylenol orange hydroperoxide absorbance. Potency, µM (highest dose often 108 µM), usual class: inhibitors. 580,000 compounds, 1.1% hits. AID 1671190, 2021
#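 Purified human 12hLO at 150 nM in 25 mM Hepes, 0.01% Triton X-100, pH 7.0, preincubated 15 min at room temperature with compound. Reaction started with 40 uM arachidonic acid, 30 min at room temperature. Hydroperoxide measured by Fe-xylenol orange, 573/405 nm absorbance ratio.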
# Sfp inh: qHTS Assay for Inhibitors of Bacillus subtilis Sfp phosphopantetheinyl transferase (PPTase); Biochemical Sfp PPTase activity, qHTS; 4'-phosphopantetheinyl transferase ffp (Bacillus subtilis), Q9F4F7; 310,000 compounds, 3.5% hits; Potency, µM, most hits filed as inhibitors;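 also: the enzyme is Sfp with the accession as filed and its product quenches rhodamine fluorescence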
#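 Compounds were incubated with enzyme (final 15 nM) for 15 min at room temperature before substrate addition started the reaction. Fluorescence at 525 nm excitation, 598 nm emission was recorded immediately and after 30 minutes.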
# G9a block: qHTS Assay for Inhibitors of Histone Lysine Methyltransferase G9a; Potency, µM (doses to about 102 µM), actives largely listed as inhibitors; G9a H3K9 monomethylation, AlphaScreen, 2 h; 350,000 compounds, 8.8% hits; also: nearly all actives have a fitted effect of over 75% in size
#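 G9a (20 nM) preincubated 15 min RT with compounds, then 500 nM biotinylated H3K9 peptide and 20 uM SAM added; 2 h RT reaction. Monomethyl-H3K9 product detected by AlphaScreen with anti-H3K9me1 antibody, streptavidin donor and anti-rabbit IgG acceptor beads.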
# BAZ2B inh: qHTS Assay for Inhibitors of BAZ2B; AlphaScreen BAZ2B-H3K14Ac peptide displacement; AID 504333, 2011; Potency, µM (titrated, usually from 114 µM), hits mostly inhibitors; 360,000 compounds, 4.4% hits; also: nearly all actives have a fitted effect of over 60% in size
#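 AlphaScreen displacement of biotin-H3(5-23)K14Ac peptide (50 nM final) from BAZ2B (50 nM final) in PBS pH 7.4, 0.01% Tween-20; complex preformed 30 min RT, then compounds (top 110 uM) 30 min RT, beads 20 min dark.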
# HP1b binding inh: HTS for Inhibitors of HP1-beta Chromodomain Interactions with Methylated Histone Tails. Chromobox protein homolog 1 (Homo sapiens), P83916. AID 540317, 2011. AlphaScreen HP1-beta / biotin-H3K9me3 peptide binding. Potency, µM (series often up to 114 µM), most hits filed as inhibitors. 390,000 compounds, 0.56% hits; also: nearly all actives have a fitted effect of over 70% in size
#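 AlphaScreen: HP1-beta (50 nM) preformed 30 min with biotin-H3(1-18)K9me3 peptide (50 nM) in PBS pH 7.4, 0.01% Tween-20. Compound added for 30 min at RT, then streptavidin donor/nickel chelate acceptor beads (10 ug/mL) for 30 min.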
# JMJD2A Tudor: qHTS Assay for Inhibitors of JMJD2A-Tudor Domain; Potency, µM (series often up to 114 µM), hits mostly inhibitors; 390,000 compounds, 4.4% hits; AlphaScreen JMJD2A-Tudor / H3K4me3 peptide binding; Lysine-specific demethylase 4A (Homo sapiens), O75164; also: nearly all actives have a fitted effect of over 50% in size
# Target sequence (O75164 whole entry, looked up, the tested form may be a part): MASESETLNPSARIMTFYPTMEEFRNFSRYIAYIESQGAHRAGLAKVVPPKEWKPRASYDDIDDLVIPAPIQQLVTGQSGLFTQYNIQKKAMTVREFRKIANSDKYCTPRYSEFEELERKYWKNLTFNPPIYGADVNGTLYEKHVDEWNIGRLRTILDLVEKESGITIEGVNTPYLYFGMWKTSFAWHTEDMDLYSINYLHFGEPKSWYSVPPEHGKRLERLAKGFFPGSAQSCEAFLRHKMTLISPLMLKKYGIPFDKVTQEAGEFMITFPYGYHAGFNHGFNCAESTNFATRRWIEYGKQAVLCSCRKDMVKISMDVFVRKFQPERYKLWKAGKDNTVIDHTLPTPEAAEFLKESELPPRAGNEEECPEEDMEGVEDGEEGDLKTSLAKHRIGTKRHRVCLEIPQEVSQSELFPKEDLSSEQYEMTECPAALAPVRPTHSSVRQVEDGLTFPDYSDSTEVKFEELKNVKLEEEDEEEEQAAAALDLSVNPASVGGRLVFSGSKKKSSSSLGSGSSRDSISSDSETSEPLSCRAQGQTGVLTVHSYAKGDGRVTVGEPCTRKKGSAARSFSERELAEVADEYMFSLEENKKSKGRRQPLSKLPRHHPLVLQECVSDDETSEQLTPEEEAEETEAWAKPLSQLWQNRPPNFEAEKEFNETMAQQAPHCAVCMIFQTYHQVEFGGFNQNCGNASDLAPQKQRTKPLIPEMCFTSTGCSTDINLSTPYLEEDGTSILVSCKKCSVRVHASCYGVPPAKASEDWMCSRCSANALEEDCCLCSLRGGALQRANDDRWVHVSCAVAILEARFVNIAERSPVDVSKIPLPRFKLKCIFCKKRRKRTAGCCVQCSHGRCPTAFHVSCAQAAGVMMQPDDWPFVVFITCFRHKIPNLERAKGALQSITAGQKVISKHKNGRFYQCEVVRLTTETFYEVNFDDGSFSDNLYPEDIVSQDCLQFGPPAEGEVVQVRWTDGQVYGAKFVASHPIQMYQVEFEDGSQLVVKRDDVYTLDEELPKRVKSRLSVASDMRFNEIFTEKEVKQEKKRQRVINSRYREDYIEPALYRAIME
# A number is an active result; - = inactive; ? = inconclusive; . = no result shown; [ ] = another dose, or the depositor's remark. The list is not random: actives were taken first. Their share in the collection is about 8.7%. Calls follow the shape of the dose curve; as a rule, active = well fitted curve in the direction sought with a large enough effect; inconclusive = small, poorly fitted or top-dose-only effect, or another doubt; inactive = no such curve, though single readings can be large; an effect the other way counts as inactive or inconclusive.
SMILES,ALOX12 inh,Sfp inh,G9a block,BAZ2B inh,HP1b binding inh,JMJD2A Tudor
Clc1ccc(/C=N/c2c(-c3ccco3)nc3ccccn23)cc1,-,-,?,?,?,44.7µM
O=C(CCc1nc2ccccc2s1)NCC1CCCCC(=O)N1 (stereo unspecified),-,.,.,.,.,.
CCOC(=O)c1c(NC(=O)/C=C/c2ccc(C)o2)sc(C)c1C,?,35µM,8.9µM,-,?,-
O=C(c1cnn2c1CCCC2)N1CCC(c2[nH]ncc2-c2ccccc2)CC1,-,.,.,.,.,.
CC(C)C(=O)Nc1ccccc1Br,-,.,.,.,.,.
C[C@@H](NC(=O)C1=C[C@@H](NS(=O)(=O)c2cccs2)[C@@H](O)[C@H](O)C1)C(N)=O,-,.,.,.,.,.
COc1cccc(/C=C/C(=O)OCC(=O)Nc2cccc(S(=O)(=O)N3CCCCC3)c2)c1OC,-,-,71µM,-,-,-
CCn1cc(S(=O)(=O)N2C[C@@H](C(=O)NC)[C@H](c3nc(C)no3)C2)cn1,-,.,.,.,.,.
CCOc1cccc(=O)c2c(C)n(-c3ccc(C(=O)O)cc3)c(C)c12,?,28µM,.,50µM,?,?
Cc1cc(Cl)ccc1OCC(=O)N(Cc1ccc(N(C)C)cc1)CC1CCCO1 (stereo unspecified),-,.,18µM,11µM,?,28µM
Cc1ccccc1C(=O)NC(=S)NCC(=O)c1ccccc1,-,-,-,-,-,-
CCN(C(=O)c1cnc(N2CCOCC2)c2ccccc12)c1ccccc1C,-,.,.,.,.,.
C=CCSC1=N/C(=C\c2ccc(OC)cc2)C(=O)S1,-,.,.,.,.,.
O=C(CSc1ccc2nnc(-c3ccncc3)n2n1)Nc1ccccc1F,-,-,-,-,-,-
Cc1csc2nc(CSc3nc4ccccc4o3)cn12,-,56µM,?,-,-,-
CC(C)CNC(=O)N1[C@@H]2CC[C@H]1CC(NC(=O)c1ccc(F)cc1)C2 (stereo partly specified),-,.,.,.,.,.
CCOC(=O)Cc1c(C)nc2c(-c3ccc(Cl)cc3)c(C)[nH]n2c1=O,-,-,50µM,-,-,-
O=C(c1ccccc1)N1CCN(C(=O)c2cccnc2)CC1,-,-,?,-,-,-
CCCOc1nc2ccccc2nc1N1CCC(C(=O)Nc2ccc(C(N)=O)cc2)CC1,-,.,.,.,.,.
CCCS(=O)(=O)c1c(S(=O)(=O)CCC)c2c(N)cccn2c1C(=O)c1ccc(F)cc1,?,22µM,?,?,-,?
COCCn1c(=N)c(C(=O)NCc2ccco2)cc2c(=O)n3ccccc3nc21,-,-,56µM,-,-,-
Cc1ccc(NC2CCCN(C(=O)c3cn(C)c4ccccc34)C2)cc1C (stereo unspecified),?,-,?,?,-,25µM
Cc1ccc(OCC(=O)N/N=C/c2cccc(O)c2)cc1,-,.,.,.,.,.
Cc1ccc(-c2nn(-c3ccccc3)cc2C2CC(c3cccs3)=NN2C(=O)CCCC(=O)O)cc1 (stereo unspecified),?,-,?,79µM,-,71µM
COc1ccc2ccccc2c1/C=N\NC(=O)c1cccnc1,-,.,.,.,-,-
SMILES,ALOX12 inh,Sfp inh,G9a block,BAZ2B inh,HP1b binding inh,JMJD2A Tudor
COC(=O)c1ccc(COC(=O)c2cc(-c3ccco3)nc3ccccc23)cc1,7.1µM,.,.,.,.,.
Cc1ccc(C)c(NC(=S)Nc2ncccc2C)c1,28.2µM,?,31.6µM,?,?,31.6µM
Oc1ccc(-c2csc(Nc3ccccn3)n2)cc1,-,-,70.8µM,?,-,-
COCC(=O)N[C@@H]1CN(C(=O)CCCc2ccccc2)CC[C@@H]1c1nc(C)no1,-,.,.,.,.,.
O=C1CCC2(CCN1CC1CC1)CCN(C(=O)C1CC=CC1)CC2,-,.,.,.,.,.
Cc1ccc(CNC(=O)c2ccc(-n3cccc3)cc2)cc1,?,-,?,25µM,22µM,40µM
S=C(NC1CCCCC1)NN(c1ccccc1)c1ccccc1,39.8µM,-,-,?,-,-
COC(=O)c1ccc(NC(=O)c2nc3ccccc3nc2N2CCCC2)cc1,-,.,.,.,.,.
Cc1sc(Cc2nc(O)cs2)nc1-c1ccccc1,-,32µM,?,-,-,-[11.4 µM]
Cc1ccc(C(=O)N2CCC(c3nn(-c4ccc(Cl)cc4)c(=O)[nH]3)CC2)cc1,25µM,.,.,.,.,.
O=C(NCC1(N2CCCCC2)CCCCC1)C1CCN(C(=O)c2ccc(F)cc2)CC1,-,.,.,.,.,.
CCCC(=O)NC(C)C(=O)N1CCN(c2ccccn2)CC1 (stereo unspecified),-,.,.,.,.,.
NC(=S)NN=C1C2CC3CC(C2)CC1C3,?,32µM,14µM,-,-,-
CCOCc1[nH]c(=S)[nH]c(=O)c1Cc1ccc(OCC(C)C)cc1,?,-,-,-,-,50µM
Cc1ccccc1CSCCNC(=O)Nc1ccccc1,-,-,-,?,-,-
CCOc1ccc(NC(=O)C(=O)c2c(C)n(C)c3ccccc23)cc1,-,.,.,.,.,.
CCn1ncc(NC(=S)Nc2ccc(OC)c(OC)c2)c1C(N)=O,?,32µM,45µM,79µM,-,?
C=Cc1ccc(Cn2c(C(=O)O)c(CNCc3ccccc3)c3ccc(C)cc32)cc1,?,.,?,50µM,-,?
O=C(O)CCC(=O)c1cccnc1,-,.,.,.,.,.
Cc1ccccc1OCc1ccc(-c2nc(C#N)c(NCc3cccnc3)o2)o1,-,.,11.2µM,31.6µM,-,15.8µM
CCOC(=O)Nc1sc(C)c(C)c1C(N)=O,-,-,39.8µM,-,-,-
Oc1ccccc1/C=N/Nc1nc2ccccc2o1,-,-,.,-,-,-
COc1ccc(C(=O)N2CCCCCCNC(=O)[C@@H]3CCCC[C@@H]32)cc1F,-,.,.,.,.,.
OCc1nc2ccccc2n1CCCCOc1ccccc1,-,.,.,.,-,-
COc1cccc(C2=NN(C(=O)c3ccc(C)o3)C(O)(C(F)(F)F)C2)c1 (stereo unspecified),?,?,-,-,-,-
O=C(Nc1ccccc1)Nc1ccc2nnsc2c1,-,-,-,-,-,79µM
Cc1cccc(N(C(=O)c2snc(C(N)=O)c2N)C(C(=O)NCC2CCCO2)c2ccc(N(C)C)cc2)c1C (stereo unspecified),-,-,50µM,28µM,-,-
COc1ccc(NC(=O)c2c(NC(=O)COc3ccccc3)sc3c2CCC(C)C3)cc1 (stereo unspecified),-,.,-,-,-,-
CCc1ccc(NC(=O)CC2C(=O)N(c3ccc(C)cc3)C(=O)N2C2CCCC2)cc1 (stereo unspecified),-,.,-,-,-,-
CN(Cc1ccc(-c2ccccc2)cc1)C(=O)C1CC1,-,.,.,.,.,.
